Records with an inconclusive call do not appear. Where a structure was tested more than once in an assay, its records may differ in their call. Calls of active or inactive are those of the source. Unless noted, the call rests on the fitted dose curve; in most records, active means well fitted curve in the direction sought with a large enough effect in the repeat runs; inconclusive means weak or mixed curves; inactive means no such curve, though single readings can be large; an effect the other way counts as inactive or inconclusive.

The nature of assay [1]: qHTS assay to identify aromatase inhibitors - cell viability counter screen (AID 743084).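 Further: cells stimulated with testosterone during compound exposure; nearly all actives have a fitted effect of over 55% in size.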 Background: Quantitative high-throughput screening tests each substance at several concentrations.
Assay [2] concerns the target Aryl hydrocarbon receptor (Homo sapiens) (UniProt P35869). Briefly: qHTS assay to identify small molecule that activate the aryl hydrocarbon receptor (AhR) signaling pathway (AID 743085). Further: nearly all actives have a fitted effect of over 15% in size. Further: potency means the concentration at half of the fitted maximal effect.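 On activation: HG2L7.5c1 human HepG2 liver cells with stably integrated DRE-driven firefly reporter; series mostly up to about 70 µM.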 Put shortly: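 Stably transfected human liver carcinoma cells (HG2L7.5c1; 20 DRE-firefly luciferase) were incubated 5 h, dosed, and kept 24 h at 37C. Agonism was scored from increased luciferase luminescence.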

Assay [3] is described as follows: qHTS assay to identify small molecule that activate the aryl hydrocarbon receptor (AhR) signaling pathway - cell viability counter screen (AID 743086). Further: series mostly up to about 70 µM; nearly all actives have a fitted effect of over 45% in size. The procedure, abridged: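 Cytotoxicity counter screen: CellTiter-Fluor signal (30 min, 37 C) in 4000 HepG2 cells/well carrying the DRE-luciferase reporter, following 24 h compound exposure at 37 C.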
The target of assay [4] is Peroxisome proliferator-activated receptor gamma (Homo sapiens) (UniProt P37231). Briefly: qHTS assay to identify small molecule agonists of the peroxisome proliferator-activated receptor gamma (PPARg) signaling pathway (AID 743094; active means well fitted activation curve with a large enough effect in the signal ratio in the repeat runs, not every such curve was filed as active; the % refers to the signal ratio). The procedure, abridged:
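Beta-lactamase FRET fluorescence was the read-out after a 1 h room-temperature substrate step, following 17 h compound treatment at 37C of HEK293H cells expressing a UAS-driven bla reporter responsive to PPARg.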

The nature of assay [5]: qHTS assay to identify small molecule antagonists of the peroxisome proliferator-activated receptor gamma (PPARg) signaling pathway - cell viability counter screen (AID 743194). Further: nearly all actives have a fitted effect of over 55% in size. To be noted: Potency: co-treated with 50 nM rosiglitazone. The procedure, abridged: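 Viability was measured as CellTiter-Glo luminescence in GeneBLAzer PPARg UAS-bla HEK293H cells. These cells had been exposed 17 h at 37 C to compounds together with rosiglitazone at 50 nM final, with the beta-lactamase readout taken in the same wells.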

The nature of assay [6]: qHTS assay for small molecule agonists of the antioxidant response element (ARE) signaling pathway - cell viability counter screen (AID 743203; calls by dose curve; further: nearly all actives have a fitted effect of over 55% in size). Put shortly:
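HepG2 cells carrying ARE-driven beta-lactamase; 2,000 cells/well; 5 hrs plating; compound pinned from DMSO; 16 hrs 37C/5% CO2; CellTiter-Glo added; 30 min RT; luminescence.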

Assay [7] can be described thus: qHTS assay for small molecule activators of the heat shock response signaling pathway - cell viability counter screen (AID 743209). Further: nearly all actives have a fitted effect of over 50% in size. The procedure, abridged: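 Luminescence from CellTiter-Glo, added after the beta-lactamase FRET read, gave the viability signal. Cells were HSE-bla HeLa treated with DMSO-dissolved compounds for 5 h at 37 C following overnight plating.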

A short description of assay [8]: qHTS assay for small molecule activators of the heat shock response signaling pathway (AID 743210; active means well fitted activation curve with a large enough effect in the signal ratio in the repeat runs, with a control signal flat, not every such curve was filed as active; the % refers to the signal ratio;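 further: HeLa cells with beta-lactamase reporter driven by heat shock elements; series mostly up to about 63 µM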). Put shortly:
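In HSE-bla HeLa cells, 5 h compound incubation (37 C) precedes addition of LiveBLAzer B/G substrate; after 2.5 h at room temperature, fluorescence intensity indicates reporter induction.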

Assay [9] can be described thus: qHTS assay to identify small molecule agonists of the peroxisome proliferator-activated receptor delta (PPARd) signaling pathway - cell viability counter screen (AID 743211). Further: nearly all actives have a fitted effect of over 55% in size. Put shortly: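 In the same wells used for beta-lactamase reporter measurement, cytotoxicity is scored by CellTiter-Glo. HEK293H PPARd-bla cells receive compound for 17 h at 37C following a 5 h settling period.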

The target of assay [10] is Peroxisome proliferator-activated receptor delta (Homo sapiens) (UniProt Q03181). Briefly: qHTS assay to identify small molecule agonists of the peroxisome proliferator-activated receptor delta (PPARd) signaling pathway (AID 743212; calls by dose curve). Put shortly:
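HEK293H UAS-bla reporter cells, human PPARd system; compounds delivered in DMSO after 5 h plating, then at 37 C. Beta-lactamase FRET read, 2 h RT substrate step.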

A short description of assay [11]: qHTS assay to identify small molecule antagonists of the peroxisome proliferator-activated receptor delta (PPARd) signaling pathway - cell viability counter screen (AID 743213). Further: nearly all actives have a fitted effect of over 50% in size. The procedure, abridged: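 In this counter screen, HEK293H cells carrying a UAS-beta-lactamase reporter are co-treated with test compounds and 300 nM L165041 (final) for 17 h at 37 C; cell viability is quantified by CellTiter-Glo luminescence.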

The target of assay [12] is Peroxisome proliferator-activated receptor delta (Homo sapiens) (UniProt Q03181). Briefly: qHTS assay to identify small molecule antagonists of the peroxisome proliferator-activated receptor delta (PPARd) signaling pathway (AID 743215; active means well fitted inhibition curve with a large enough effect in the signal ratio in the repeat runs, not every such curve was filed as active; the % refers to the signal ratio;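 further: cells stimulated with agonist L165041 at 300 nM final during compound exposure; series mostly up to about 62 µM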). Put shortly:
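Read-out is beta-lactamase FRET fluorescence, measured 2 h after substrate addition at room temperature. Beforehand, UAS-bla HEK293H cells carrying the PPARd reporter were exposed to compounds with L165041 at 300 nM final for 17 h at 37 C.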

For assay [13], the target named is Bile acid receptor (Homo sapiens) (UniProt Q96RI1). Briefly: qHTS assay to identify small molecule antagonists of the farnesoid-X-receptor (FXR) signaling pathway (AID 743217; active means well fitted inhibition curve with a large enough effect in the signal ratio in the repeat runs, not every such curve was filed as active; the % refers to the signal ratio). The procedure, abridged:
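HEK 293T FXR-UAS-bla, 5000 cells/well; compound + CDCA 50 uM final; 16 h, 37 °C; B/G FRET substrate 2 h RT; fluorescence.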

Assay [14] can be described thus: qHTS assay to identify small molecule agonists of the farnesoid-X-receptor (FXR) signaling pathway - cell viability counter screen (AID 743218). Further: nearly all actives have a fitted effect of over 45% in size. Further: potency means the concentration at half of the fitted maximal effect. The procedure, abridged: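 HEK 293T FXR-bla cells; 5 h pre-incubation, 16 h compound exposure at 37 C; LiveBLAzer substrate 2 h RT, then CellTiter-Glo 30 min RT, luminescence.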
Assay [15] addresses Bile acid receptor (Homo sapiens) (UniProt Q96RI1). Briefly: qHTS assay to identify small molecule agonists of the farnesoid-X-receptor (FXR) signaling pathway (AID 743220; active means well fitted activation curve with a large enough effect in the signal ratio in the repeat runs, not every such curve was filed as active; the % refers to the signal ratio). The procedure, abridged:
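Beta-lactamase reporter under UAS control in GeneBLAzer FXR HEK 293T cells (5000/well) measured with LiveBLAzer FRET substrate after 2 h at room temperature. Compound exposure lasted 16 h at 37C.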

Assay [16] is described as follows: qHTS assay to identify small molecule antagonists of the farnesoid-X-receptor (FXR) signaling pathway - cell viability counter screen (AID 743221; active means well fitted cell-killing curve with a large enough effect in the repeat runs, not every such curve was filed as active; further: nearly all actives have a fitted effect of over 50% in size; further: potency means the concentration at half of the fitted maximal effect). The procedure, abridged:
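Here viability was scored by luminescence after CellTiter-Glo addition to wells already read for beta-lactamase. Prior treatment: compound plus CDCA (50 uM final), 16 h, 37 C, HEK 293T FXR-bla cells.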

Assay [17] deals with Peroxisome proliferator-activated receptor gamma (Homo sapiens) (UniProt P37231). Briefly: qHTS assay to identify small molecule antagonists of the peroxisome proliferator-activated receptor gamma (PPARg) signaling pathway (AID 743191; calls by dose curve; further: series mostly up to about 63 µM; nearly all actives have a fitted effect of over 30% in size). The procedure, abridged: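 Beta-lactamase reporter under UAS control in HEK293H PPARg-bla cells; compound treatment 17 h at 37C. Read-out: fluorescence intensity after 1 h room-temperature incubation with LiveBLAzer B/G FRET substrate.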

The target of assay [18] is Vitamin D3 receptor (Homo sapiens) (UniProt P11473). Briefly: qHTS assay to identify small molecule antagonists of the vitamin D receptor (VDR) signaling pathway (AID 743223; active means well fitted inhibition curve with a large enough effect in the signal ratio in the repeat runs, not every such curve was filed as active; the % refers to the signal ratio). Put shortly:
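Inhibition of agonist-driven VDR signalling is scored in VDR-bla cells: 3 nM final 1alpha,25-dihydroxyvitamin D3 plus compound, 16 h at 37C, then beta-lactamase detection by FRET substrate fluorescence after 2 h.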

The target is the same in assay [19]. Briefly: qHTS assay to identify small molecule agonists of the vitamin D receptor (VDR) signaling pathway (AID 743222; calls by dose curve). The procedure, abridged: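 VDR-bla cells, 2,000/well; 4 h preincubation 37C; cpd (DMSO) 16 h; LiveBLAzer B/G substrate 2 h RT; fluorescence intensity read.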
Assay [20] in a line: qHTS assay for small molecule agonists of the antioxidant response element (ARE) signaling pathway (AID 743202; active means well fitted activation curve with a large enough effect in the signal ratio in the repeat runs, not every such curve was filed as active; the % refers to the signal ratio; further: potency means the concentration at half of the fitted maximal effect). Put shortly:
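An ARE-responsive beta-lactamase gene stably integrated in HepG2 cells serves as reporter. After 5 h plating and 16 h compound incubation at 37 C, fluorescence of the B/G FRET substrate was measured.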

Sequence of Vitamin D3 receptor (Homo sapiens) (P11473 whole entry, looked up): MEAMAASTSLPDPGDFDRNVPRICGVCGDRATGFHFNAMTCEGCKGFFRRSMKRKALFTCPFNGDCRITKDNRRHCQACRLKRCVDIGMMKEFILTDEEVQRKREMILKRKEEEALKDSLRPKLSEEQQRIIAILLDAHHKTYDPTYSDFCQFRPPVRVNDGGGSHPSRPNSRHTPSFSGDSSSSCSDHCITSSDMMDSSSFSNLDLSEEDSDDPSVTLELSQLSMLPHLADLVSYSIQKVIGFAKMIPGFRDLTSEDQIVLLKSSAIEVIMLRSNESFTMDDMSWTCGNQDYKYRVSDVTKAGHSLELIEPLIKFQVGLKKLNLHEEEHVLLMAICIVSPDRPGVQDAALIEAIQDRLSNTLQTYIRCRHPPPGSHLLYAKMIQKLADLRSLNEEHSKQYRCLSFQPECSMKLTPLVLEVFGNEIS
Sequence of Aryl hydrocarbon receptor (Homo sapiens) (P35869 whole entry, looked up): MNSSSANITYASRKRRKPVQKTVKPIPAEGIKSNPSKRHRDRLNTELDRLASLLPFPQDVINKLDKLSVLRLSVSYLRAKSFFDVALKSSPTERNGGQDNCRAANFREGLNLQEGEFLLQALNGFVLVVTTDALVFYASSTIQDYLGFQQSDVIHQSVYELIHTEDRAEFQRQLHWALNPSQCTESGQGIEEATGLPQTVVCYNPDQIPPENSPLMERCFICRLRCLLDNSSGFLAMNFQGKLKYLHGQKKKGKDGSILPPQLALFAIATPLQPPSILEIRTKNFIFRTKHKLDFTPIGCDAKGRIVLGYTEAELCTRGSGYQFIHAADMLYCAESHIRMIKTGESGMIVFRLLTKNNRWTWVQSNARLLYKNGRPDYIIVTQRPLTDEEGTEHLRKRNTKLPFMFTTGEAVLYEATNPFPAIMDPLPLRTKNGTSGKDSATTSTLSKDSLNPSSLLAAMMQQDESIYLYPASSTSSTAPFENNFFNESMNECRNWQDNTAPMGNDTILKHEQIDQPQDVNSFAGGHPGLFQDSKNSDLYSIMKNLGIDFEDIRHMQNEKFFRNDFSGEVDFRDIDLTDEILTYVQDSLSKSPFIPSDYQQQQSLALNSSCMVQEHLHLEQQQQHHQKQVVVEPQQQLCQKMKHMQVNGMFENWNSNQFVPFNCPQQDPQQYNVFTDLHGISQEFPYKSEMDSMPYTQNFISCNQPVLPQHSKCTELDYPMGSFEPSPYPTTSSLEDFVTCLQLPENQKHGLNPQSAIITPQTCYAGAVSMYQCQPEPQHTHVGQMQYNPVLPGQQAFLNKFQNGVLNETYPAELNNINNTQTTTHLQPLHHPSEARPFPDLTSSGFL
Sequence of Peroxisome proliferator-activated receptor gamma (Homo sapiens) (P37231 whole entry, looked up): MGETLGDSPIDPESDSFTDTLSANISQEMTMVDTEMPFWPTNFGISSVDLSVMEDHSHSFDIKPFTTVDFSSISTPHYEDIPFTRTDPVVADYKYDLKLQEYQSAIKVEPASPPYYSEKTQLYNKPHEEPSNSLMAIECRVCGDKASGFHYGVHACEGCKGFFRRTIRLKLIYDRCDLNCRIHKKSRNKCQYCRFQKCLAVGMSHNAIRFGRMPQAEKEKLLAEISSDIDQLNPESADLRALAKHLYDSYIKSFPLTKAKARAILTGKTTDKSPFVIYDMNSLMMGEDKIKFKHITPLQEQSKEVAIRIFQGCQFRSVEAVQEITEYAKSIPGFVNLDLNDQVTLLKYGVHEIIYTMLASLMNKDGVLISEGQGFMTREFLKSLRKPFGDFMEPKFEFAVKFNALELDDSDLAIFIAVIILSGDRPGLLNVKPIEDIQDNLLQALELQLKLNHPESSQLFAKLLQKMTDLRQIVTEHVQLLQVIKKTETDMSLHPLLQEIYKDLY
Sequence of Bile acid receptor (Homo sapiens) (Q96RI1 whole entry, looked up): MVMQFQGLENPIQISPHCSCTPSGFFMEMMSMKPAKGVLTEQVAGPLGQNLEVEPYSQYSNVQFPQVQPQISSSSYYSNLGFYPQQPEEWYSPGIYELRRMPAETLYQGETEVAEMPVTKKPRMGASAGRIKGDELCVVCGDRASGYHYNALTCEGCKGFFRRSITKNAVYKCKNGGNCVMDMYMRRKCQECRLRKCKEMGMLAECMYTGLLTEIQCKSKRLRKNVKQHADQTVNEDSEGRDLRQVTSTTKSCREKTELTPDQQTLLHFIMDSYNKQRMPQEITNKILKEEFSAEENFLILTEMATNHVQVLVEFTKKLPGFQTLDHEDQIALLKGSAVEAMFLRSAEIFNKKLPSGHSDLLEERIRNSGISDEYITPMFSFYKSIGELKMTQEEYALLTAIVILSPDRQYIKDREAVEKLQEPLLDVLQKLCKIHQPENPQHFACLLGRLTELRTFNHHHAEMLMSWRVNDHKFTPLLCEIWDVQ
Sequence of Peroxisome proliferator-activated receptor delta (Homo sapiens) (Q03181 whole entry, looked up): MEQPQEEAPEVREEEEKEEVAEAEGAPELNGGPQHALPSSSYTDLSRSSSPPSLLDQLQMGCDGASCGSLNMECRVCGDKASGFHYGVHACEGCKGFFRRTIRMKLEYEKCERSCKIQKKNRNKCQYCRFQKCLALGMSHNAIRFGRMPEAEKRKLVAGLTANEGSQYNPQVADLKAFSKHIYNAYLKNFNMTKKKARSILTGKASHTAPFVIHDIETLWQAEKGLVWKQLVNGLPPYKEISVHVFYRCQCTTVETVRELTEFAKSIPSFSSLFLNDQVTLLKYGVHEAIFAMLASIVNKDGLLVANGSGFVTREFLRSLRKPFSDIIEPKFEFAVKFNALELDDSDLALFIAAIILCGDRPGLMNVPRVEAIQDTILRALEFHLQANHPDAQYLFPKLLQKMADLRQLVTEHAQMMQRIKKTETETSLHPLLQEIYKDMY

For the molecule `Cc1ccc2ccccc2c1`, the Potency result in assay [1], in assay [2], in [3], in assay [4], in assay [5] and in assay [6] was “inactive” in each case. In addition, the Potency result in assay [7], in assay [9], in assay [11], in assay [12], in assay [13] and in [14] was “inactive” each time. Further, in [16], the Potency result is “inactive”. Further, the result in assay [8], in [10] and in [15] was inactive.

Take `COC(=O)C(C)N(C(=O)Cc1ccccc1)c1c(C)cccc1C` (stereo not given): the Potency entry in [1], in [2], in [3], in assay [4], in assay [17] and in [6] was “inactive” throughout. The Potency entry in [7], in assay [11], in [12], in [14] and in assay [16] was “inactive” each time. For the same molecule, the molecule was classed as inactive in assay [8], in assay [10] and in assay [18].

Consider `O=C(O)COc1ccc(Cl)cc1`, for which the Potency result in assay [1], in [2], in [3], in assay [4], in assay [5] and in [6] was “inactive” each time. The Potency entry in assay [7], in [9], in assay [11], in assay [12], in assay [14] and in [16] was “inactive” each time. Also, the molecule was classed as inactive in assay [8], in assay [10] and in assay [19].

As for `C=CC(C)=O`, the Potency result in assay [1], in assay [2], in [3], in [4], in assay [20] and in [6] was “inactive” throughout. Also, the Potency entry in [7], in [9], in assay [11], in assay [12], in assay [13] and in assay [14] was “inactive” each time. For the same molecule, in [16], the Potency entry was “inactive”. The result in assay [8], in assay [10] and in assay [15] was inactive.

For the molecule `O=C(O)c1ccccc1C(=O)Nc1cccc2ccccc12`, the Potency result in assay [1], in [3], in assay [4], in [17], in [6] and in assay [7] was “inactive” in each case. Besides, the Potency entry in assay [11], in [12], in assay [13], in [14] and in [16] was “inactive” throughout. The Potency in assay [2] was 13.7 µM (active). Also, the outcome in [8], in assay [10], in assay [15], in assay [19] and in [18] was inactive.

Regarding `[CH3][Sn]([CH3])([Cl])[Cl]`, the Potency result in [1], in assay [2], in [3], in [4], in assay [5] and in [6] was “inactive” throughout. For the same molecule, the Potency result in assay [7] and in assay [11] was “inactive” each time. Besides, the Potency in assay [20] is 34.4 µM (active); in [14] it was 55.9 µM (active) and inactive; in assay [16] it was 55.9 µM (active) and inactive. Further, the result in assay [19] and in [18] was inactive.

`CCOP(=S)(OCC)SCSCC`: the Potency result in assay [1], in [2], in [3], in [4], in assay [5] and in assay [20] was “inactive” throughout. Moreover, the Potency entry in [6], in assay [7], in assay [9], in assay [11], in [12] and in assay [13] was “inactive” throughout. The Potency result in assay [14] and in [16] was “inactive” in each case. In addition, the outcome in assay [8], in [10], in assay [15] and in [19] was inactive.

As to `Cn1sc(Cl)cc1=O`, the Potency entry in [1], in assay [2], in assay [3], in assay [4], in [17] and in [6] was “inactive” throughout. Also, the Potency result in [7], in [11], in assay [12], in assay [13], in [14] and in assay [16] was “inactive” in each case. The molecule was called inactive in [10], in assay [15], in assay [19] and in assay [18].

For `CN1C(=O)NC(=O)C(C)(C2=CCCCC2)C1=O` (stereo not given), the Potency entry in [1], in [2], in assay [3], in assay [4], in [5] and in assay [20] was “inactive” throughout. Besides, the Potency result in assay [6], in assay [7], in assay [9], in [11], in assay [12] and in assay [14] was “inactive” throughout. Moreover, the Potency entry in assay [16] was “inactive”. Besides, the molecule was classed as inactive in assay [8] and in assay [10].

The values above are taken from PubChem BioAssay (Tox21).
